Source: PubChem BioAssay (National Center for Advancing Translational Sciences (NCATS))
Six1-Eya2 inh – Six1/Eya2 interaction inhibition | Q15475+O00167 | AlphaScreen GST-Six1/His-Eya2 binding, biochemical; hits give low values | activity change, % (no concentration beside the values) | 0.56% of 360,000 active | AID 651725; in the data active means activity change below about -65%; inconclusive means mostly about -30% to -63%; further: on the % scale 0 is the no-effect control and ±100 the full control effect
Target sequence (O00167 whole entry, looked up): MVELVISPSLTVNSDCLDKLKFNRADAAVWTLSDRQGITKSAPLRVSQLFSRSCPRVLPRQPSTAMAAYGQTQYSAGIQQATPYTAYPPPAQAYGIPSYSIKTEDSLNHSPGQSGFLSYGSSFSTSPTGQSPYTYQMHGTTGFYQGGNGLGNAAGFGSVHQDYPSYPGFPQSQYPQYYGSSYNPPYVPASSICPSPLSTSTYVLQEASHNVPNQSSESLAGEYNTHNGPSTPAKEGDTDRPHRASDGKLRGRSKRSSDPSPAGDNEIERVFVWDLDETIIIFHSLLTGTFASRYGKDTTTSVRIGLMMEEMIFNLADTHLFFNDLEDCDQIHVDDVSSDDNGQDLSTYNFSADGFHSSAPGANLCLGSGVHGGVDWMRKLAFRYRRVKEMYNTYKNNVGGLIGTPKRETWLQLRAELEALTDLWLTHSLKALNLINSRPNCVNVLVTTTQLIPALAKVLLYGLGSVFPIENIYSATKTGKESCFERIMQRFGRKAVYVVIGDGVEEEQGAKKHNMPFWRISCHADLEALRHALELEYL
Target sequence (Q15475 whole entry, looked up): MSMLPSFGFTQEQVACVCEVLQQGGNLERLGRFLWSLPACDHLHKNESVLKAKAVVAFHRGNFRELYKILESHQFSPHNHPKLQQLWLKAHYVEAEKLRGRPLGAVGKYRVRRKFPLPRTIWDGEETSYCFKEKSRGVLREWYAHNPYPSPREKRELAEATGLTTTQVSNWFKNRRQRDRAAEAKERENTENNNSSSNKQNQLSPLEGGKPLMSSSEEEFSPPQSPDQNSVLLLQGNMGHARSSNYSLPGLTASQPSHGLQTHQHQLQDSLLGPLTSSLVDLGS
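AlphaScreen with GST-Six1 and His-Eya2 (5X mix: 250 nM and 500 nM), glutathione donor and nickel acceptor beads; buffer 50 mM Tris pH 8.0, 300 mM NaCl, 1 mM TCEP; 1 h at 37 C in the dark.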
CBFb-RUNX1 inh – blocks binding between human CBF-beta and RUNX1. 230,000 tested, under 10 active. Potency, µM (titrated, usually from 59.8 µM), without a hit: at the highest dose activity, negative = inhibition, actives largely listed as inhibitors. Q01196+Q13951. AlphaScreen CBFb-His/RUNX1-biotin binding, biochemical; further: % of control where 0% means no effect
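AlphaScreen binding: CBFb-His and RUNX1-biotin (30 nM each) preincubated 20 min, compound added for 15 min, then nickel and streptavidin beads for 90 min, all at room temperature. Disruption of the interaction by any mechanism counts as activity.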
MBNL1-CUG inh – MBNL1-poly(CUG) RNA binding inhibition; TR-FRET MBNL1-His/biotin-(CUG)12 binding, 665/545 ratio; Potency, µM (doses to about 57.5 µM), inactives show at the top dose activity change, negative = inhibition, hits mostly inhibitors; AID 2675; 0.036% of 280,000 active; active means well fitted inhibition curve with a large enough effect in the signal ratio, with a control signal flat, not every such curve was filed as active; inconclusive means small, poorly fitted or top-dose-only effect, or effect the other way, or a change in a side signal; inactive means no such curve, though single readings can be large or run the other way; the % refers to the signal ratio; further: potency means the concentration at half of the fitted maximal effect; on the % scale 0 is the no-effect control and ±100 the full control effect
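Ratiometric TR-FRET (665 over 545 nm, excitation 340 nm) tracks disruption of MBNL1-His/biotin-(CUG)12 complex after 60 min at room temperature, with compounds at 92 nM to 58 uM final.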
RORg inh – blocks mouse ROR gamma transcriptional activity. P51450. Drosophila S2 Gal4-RORgamma UAS-luciferase reporter, 20 h. Potency, µM (highest dose often 53.6 µM), without a hit: top-dose activity change, negative = inhibition, most hits filed as inhibitors. 5.4% of 310,000 active; further: potency means the concentration at half of the fitted maximal effect; on the % scale 0 is the no-effect control and ±100 the full control effect; nearly all actives have a fitted effect of over 60% in size
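Compounds are pin-transferred onto Drosophila Schneider cells expressing a copper-inducible Gal4–ROR gamma transactivation domain fusion. After 1 hr, copper sulfate is added to 700 uM final; luciferase is read 20 hr later.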
CtBP-E1A inh – inhibitors of CtBP/E1A interaction; AID 651724; activity change, % (concentration not given with the values); AlphaScreen GST-E1A/His-CtBP binding, 1536-well; hits give low values; 0.49% of 340,000 active; in the data active means activity change below about -65%; inconclusive means mostly about -30% to -63%; further: on the % scale 0 is the no-effect control and ±100 the full control effect
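GST-E1A and His-tagged CtBP (125 nM each as 5X stock) were preincubated with pin-transferred compound for 2 h at 37 °C in the dark, then glutathione donor and nickel acceptor beads were added for 1 h before AlphaScreen reading.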
VP16 counter – Gal4-VP16 reporter inhibition counter-screen. Drosophila S2 Gal4-VP16 UAS-luciferase, luminescence, 20 h. AID 2546. 3.5% of 310,000 active. Potency, µM (highest dose often 53.6 µM), for the others: at the top dose activity, negative = inhibition, hits mostly inhibitors;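 further: Gal4-VP16 expression switched on by copper sulfate through the metallothionein promoter; potency means the concentration at half of the fitted maximal effect; on the % scale 0 is the no-effect control and ±100 the full control effect; nearly all actives have a fitted effect of over 50% in size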
* marks the source's active call; other numbers are inactive results; ? = inconclusive; . = no result shown; [ ] = another dose, or the depositor's remark. Only some compounds are listed: those with a hit (about 5.5% of all), similar ones and a draw of the others. Unless noted, the call rests on the fitted dose curve; in most records, active means well fitted curve in the direction sought with a large enough effect; inconclusive means small, poorly fitted or top-dose-only effect, or another doubt; inactive means no such curve, though single readings can be large; an effect the other way counts as inactive or inconclusive.

SMILES	Six1-Eya2 inh	CBFb-RUNX1 inh	MBNL1-CUG inh	RORg inh	CtBP-E1A inh	VP16 counter
COC(=O)c1ccc(OC(=O)c2cccs2)cc1	-68*	-12%	.	22%	4	-6%
O=[N+]([O-])c1ccc2c(OCc3nnc(-c4ccccc4Br)o3)ncnc2c1	-70*	-10%	.	-3%	-85*	-10%
O=C(Nc1cnc2sccn2c1=O)c1ccccc1Cl	1	16%	1%	7.1µM*	2	?
CCOC(=O)c1ccc(NC(=S)NCc2ccc(F)cc2)cc1	-3	.	.	.	.	.
Nc1nonc1-n1nnc(C(=O)N/N=C/c2cccnc2)c1CSc1ccc(Cl)cc1	0	.	14%	26%	1	-10%
CC(C)(C)c1ccc(/C=N/Nc2nncn2N)cc1	-12	.	13%	-33%	-18	?
Cc1cn(CC(=O)N2CCN(c3ccccn3)CC2)c(=O)[nH]c1=O	3	.	.	.	8	.
O=C(COC(=O)CCSc1ccccc1)Nc1ccccc1	-1	.	.	.	.	.
O=c1c(-c2cc(O)c(O)c(O)c2)coc2cc(O)c(O)c(O)c12	.	.	.	0%	.	-12%
COc1cccc(C(=O)OCC(=O)c2c(N)n(C)c(=O)n(C)c2=O)c1	0	.	.	.	-8	.
COc1cccc(NC(=O)C2CC(=O)N/C(=N/NC(=O)c3ccc(C)cc3)S2)c1 (configuration not stated)	-9	1%	2%	6.3µM*	?	11µM*
CCCCC(CC)CCC(CC(C)C)OS(=O)(=O)O (configuration not stated)	.	.	.	17%	.	2%
Nc1[nH]c(C(=O)c2ccccc2)c(-c2cccnc2)c1C(=O)NC1CCCCC1	-6	.	.	.	-3	.
O=c1[nH]nc(N=Nc2c(O)[nH]c3ccc(F)cc23)c(=O)[nH]1	-80*	.	.	.	-71*	.
COc1cccc(C(=O)NC(=S)Nc2ccccc2N2CCCC2)c1	?	?	-9%	4µM*	?	13µM*
O=C(CSc1nnnn1-c1cccc(Cl)c1)Nc1ccc2c(c1)CCC2	.	-6%	-22%	?	.	8.9µM*
CCOC(=O)c1ccc(NC(=S)NN)cc1	0	-4%	-3%	10µM*	-17	?
Cc1ccc(S(=O)(=O)N2CCN(C3CC(=O)N(c4ccc(F)cc4)C3=O)CC2)cc1C (configuration not stated)	5	.	.	.	.	.
C#CCN1c2ccccc2Sc2cccnc21	?	.	?	-2%	?	0%
Cc1cccc(S(=O)(=O)N(C)C[C@H]2OCc3cnnn3CCCC(=O)N([C@H](C)CO)C[C@H]2C)c1	3	.	.	.	-12	.
COc1ccc(C(=O)NC(=S)Nc2ccc(CN3CCOCC3)cc2)cc1	-7	-3%	-10%	11µM*	-9	?
Cc1cc(SCC(=O)c2cc3ccccc3o2)nc2ccccc12	7	1%	39%	11µM*	2	?
CCCn1c(C(CO)Nc2nc(-c3cccc(Br)c3)cs2)nc2ccccc21 (configuration not stated)	-12	.	3%	13µM*	-6	?
CCOC(=O)c1ccc(NC(=S)Nc2cccc(C)n2)cc1	0	?	.	0.89µM*	-10	?
COc1ccc(N2CCN(CC(=O)Nc3nnc(-c4ccccc4)s3)CC2)cc1	-14	-18%	?	10µM*	-17	?
SMILES	Six1-Eya2 inh	CBFb-RUNX1 inh	MBNL1-CUG inh	RORg inh	CtBP-E1A inh	VP16 counter
Brc1cccc(-c2nc3c4ccccc4ccn3c2CC2CCCCC2)c1	4	.	.	.	9	.
O=C(/C=C/c1ccccc1)Nc1nnc(-c2ccco2)o1	11	3%	12%	2.2µM*	-1	5µM*
C/C(=N\NC(=O)c1cccc(F)c1)c1ccc(Br)s1	-2	0%	15%	0.79µM*	8	1.3µM*
CC(C)c1ccc(NC(=O)Cn2nnc(C(=O)NCc3ccc4c(c3)OCO4)c2N)cc1	-1	.	6%	-17%	3	-5%
CC(=O)Nc1ccc(NC(=O)CSc2nnc(NC(=O)c3ccc(Br)o3)s2)cc1	-11	.	4%	3.2µM*	-8	11µM*
CNC(=S)NNC(=O)c1ccc(=O)n(Cc2ccc(Cl)cc2Cl)c1	7	9%	-1%	13µM*	-13	?
COc1ccc(/C=N/NC(=O)c2ccc(CN3c4cccc5cccc(c45)S3(=O)=O)cc2)cc1	36	0%	185%	-21%	0	1%
O=C(N/N=C1\CCSc2ccc(F)cc21)c1cccnc1	2	?	.	-9%	0	-22%
CC(C)(C)c1nc(SCC(=O)c2ccccc2)c2ccccc2n1	26	?	1%	20µM*	6	?
CCC1(C)NC(=O)N(CC(=O)Nc2cc(C)on2)C1=O (configuration not stated)	7	.	.	.	.	.
O=C(N/N=C/c1cn(-c2ccccc2)nc1-c1cc2ccccc2o1)c1ccncc1	-7	-9%	16%	2.8µM*	2	4.5µM*
COc1ccc(-c2oc3ncnc(NCCCN4CCOCC4)c3c2-c2ccc(OC)cc2)cc1	-1	-9%	1%	?	-2	16µM*
CCC1CCCCN1S(=O)(=O)c1ccc(C(=O)Nc2nnc(C3CC3)o2)cc1 (configuration not stated)	-7	.	-2%	0.32µM*	-22	0.32µM*
CCCCc1c(O)nc(SCC(=O)c2ccccc2)n(-c2ccccc2OC)c1=O	-1	2%	.	20%	-8	-2%
S=C(NCc1ccco1)Nc1cccc(Cl)c1	-15	-3%	-6%	1.8µM*	2	7.1µM*
CC(=O)N(C1=C(Cl)C(=O)c2ccccc2C1=O)C1CCCCC1	-1	1%	?	10µM*	0	11µM*
Cn1nnnc1SCc1ccc(C(=O)Nc2nccs2)cc1	-70*	2%	0%	34%	-80*	-1%
CCOc1cc2[nH]c(=S)n(CCCN(CC)CC)c(=O)c2cc1OCC	-1	-1%	1%	-40%	6	-13%
Cc1cc(-c2ccccc2)nc(N/N=C/c2ccccc2F)n1	-3	.	10%	?	-4	18µM*
CC(=O)c1ccc(NC(=S)NC(=O)c2c(Cl)c(C)nn2C)cc1	-2	3%	7%	?	6	-14%
